Measured values reported in PubChem BioAssay (EPA / NIEHS).
Results filed as inconclusive are left out. Activity calls are given as the source filed them. How the source made its calls: active means hit-call score of the fitted dose curve at least 0.9, where 1 is the maximum; inconclusive means response in the unintended direction; inactive means score below 0.9.

Tests used:
[1] = ATG_XTT_Cytotoxicity: Cytotoxicity Assessment in the Attagene TRANS-FACTORIAL HepG2 Assay (AID 2283584);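 on AC50: XTT signal for cell number as viability in transfected HepG2 cells; cells exposed to compound for 24 h before reading; active means loss of viability signal versus DMSO baseline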
Method in brief: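 Transfect HepG2 with GAL4-UAS reporter units, dose compound, incubate 24 h, then measure viable cell number by XTT. Fit concentration response against DMSO baseline.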

[2] = TOX21_p53_BLA_p2_viability: Viability Assessment in the Tox21 HCT-116 p53 Agonism Beta-lactamase Assay, Phase 2 (AID 2283591);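 further: compound exposure lasted 16 h at 37 °C; actives lower the ATP signal meaning cytotoxicity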
Method in brief: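 HCT-116 p53-bla cells (4000/well) rested 5 h at 37C, then received compounds in DMSO (217-fold dilution) for 16 h at 37C, 5% CO2. After the CCF4 read, CellTiter-Glo was added; ATP luminescence was read after 30 min at room temperature.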

[3] = target: Cellular tumor antigen p53 (Homo sapiens) (UniProt P04637); test: TOX21_p53_BLA_p2_ratio: Tox21 HCT-116 p53 Agonism Beta-lactamase Assay, Ratio, Phase 2 (AID 2283592)
Method in brief: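 Cleaved-to-uncleaved substrate ratio (460 vs 530 nm) measured in HCT116 cells with an inducible beta-lactamase reporter linked to p53 activity. Compounds incubated 16 h at 37C before 2 h room-temperature CCF4-AM loading.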

[4] = target: Cellular tumor antigen p53 (Homo sapiens) (UniProt P04637); test: TOX21_p53_BLA_p3_ratio: Tox21 HCT-116 p53 Agonism Beta-lactamase Assay, Ratio, Phase 3 (AID 2283596)
Method in brief: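 Cells were seeded at 4000/well, rested 5 h at 37C, then dosed with DMSO compound solutions (217-fold dilution) for 16 h. CCF4-AM substrate was loaded for 2 h at room temperature, and the 460/530 nm emission ratio was fitted for gain of signal versus DMSO.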

[5] = target: Cellular tumor antigen p53 (Homo sapiens) (UniProt P04637); test: TOX21_p53_BLA_p5_ratio: Tox21 HCT-116 p53 Agonism Beta-lactamase Assay, Ratio, Phase 5 (AID 2283599)
Method in brief: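 HCT-116 cells carrying a p53-inducible beta-lactamase reporter were seeded at 4000 cells/well and dosed after 5 h with compound in DMSO (217-fold dilution). After 16 h at 37C, CCF4-AM substrate was added for 2 h, and the 460/530 nm emission ratio was scored as gain-of-signal versus DMSO.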

[6] = target: Cellular tumor antigen p53 (Homo sapiens) (UniProt P04637); test: TOX21_p53_BLA_p4_ratio: Tox21 HCT-116 p53 Agonism Beta-lactamase Assay, Ratio, Phase 4 (AID 2283601)
Method in brief: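 HCT116 cells carrying an inducible beta-lactamase reporter were plated at 4000 cells/well, rested 5 h, then exposed to compounds in DMSO (217-fold dilution) for 16 h at 37C. CCF4-AM substrate was loaded 2 h at room temperature; 460/530 nm emission ratio scored gain-of-signal versus DMSO.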

[7] = TOX21_p53_BLA_p5_viability: Viability Assessment in the Tox21 HCT-116 p53 Agonism Beta-lactamase Assay, Phase 5 (AID 2283600)
Method in brief: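 Viability is taken from cellular ATP content, measured by luciferase luminescence in the same wells after the beta-lactamase ratio read. Cells are seeded at 4000 per well and exposed to DMSO-dissolved compounds, diluted 217-fold, for 16 h.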

[8] = TOX21_p53_BLA_p3_viability: Viability Assessment in the Tox21 HCT-116 p53 Agonism Beta-lactamase Assay, Phase 3 (AID 2283593);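 further: cells exposed to compound for 16 h before reading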
Method in brief: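 HCT-116 cells (4000/well) rested 5 h at 37C, then got DMSO compounds by pin tool (217-fold dilution) for 16 h at 37C, 5% CO2. After the bla read, CellTiter-Glo was added and luminescence read at 30 min, room temperature.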

[9] = TOX21_p53_BLA_p4_viability: Viability Assessment in the Tox21 HCT-116 p53 Agonism Beta-lactamase Assay, Phase 4 (AID 2283597);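 further: hits lower the luminescence signal meaning cytotoxicity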
Method in brief: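 Viability is taken as cellular ATP: after 16 h compound exposure of HCT116 cells and a 2 h room-temperature CCF4-AM substrate step, CellTiter-Glo reagent is added and luminescence is measured 30 min later.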

Measured: AC50

Cellular tumor antigen p53 (Homo sapiens), sequence (P04637 whole entry, looked up): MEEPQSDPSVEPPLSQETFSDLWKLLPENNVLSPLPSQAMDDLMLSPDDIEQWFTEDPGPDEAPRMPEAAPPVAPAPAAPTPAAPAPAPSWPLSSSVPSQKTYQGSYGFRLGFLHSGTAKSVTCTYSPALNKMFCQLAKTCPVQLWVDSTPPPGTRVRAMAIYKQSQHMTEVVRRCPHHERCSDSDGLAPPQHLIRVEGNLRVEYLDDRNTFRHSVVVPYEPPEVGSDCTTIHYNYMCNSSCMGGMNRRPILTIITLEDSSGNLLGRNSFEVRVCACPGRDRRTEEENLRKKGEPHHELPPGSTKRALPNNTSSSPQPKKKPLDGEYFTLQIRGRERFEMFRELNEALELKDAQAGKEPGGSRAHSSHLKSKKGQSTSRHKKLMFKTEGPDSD

CC(=O)Nc1ccc(C)cc1C
not listed: [7] | [8] | [9]
inactive: all other assays above

Cc1cc(C2(c3cc(C)c(O)cc3C)OS(=O)(=O)c3ccccc32)c(C)cc1O
inactive: [1] | [2] | [3] | [4] | [7]

OCCOCCOCCOCCO
not listed: [4] | [8] | [9]
inactive: all other assays above

C=CC(=O)OCCn1c(=O)n(CCOC(=O)C=C)c(=O)n(CCOC(=O)C=C)c1=O
active: [1] 71 µM | [2] 46.1 µM | [9] 15.4 µM
inactive: [8] | [5] | [7] | [6]

FC1(F)C(F)(F)C(F)(F)C2(F)C(F)(C1(F)F)C(F)(F)C(F)(F)C1(F)C(F)(F)C(F)(F)C(F)(F)C(F)(F)C12F (stereo not given)
not listed: [8] | [9]
inactive: all other assays above

O=[N+]([O-])c1ccc(Nc2ccc(Nc3ccccc3)c(S(=O)(=O)O)c2)c([N+](=O)[O-])c1
inactive: [1] | [2] | [9] | [7]

CCCCCCCCC
not listed: [4] | [5] | [8]
inactive: all other assays above

CC1=CCC(O)(C(C)C)CC1 (stereo not given)
not listed: [7] | [8] | [9]
inactive: all other assays above

CC(=O)[O][Al][O]C(C)=O
inactive: [1] | [2] | [9] | [7]

CC1(CO)CN(c2ccccc2)NC1=O (stereo not given)
inactive: [1] | [2] | [3] | [9] | [5]

CC(C)=CCC[C@](C)(O)[C@@H]1CC=C(C)CC1
not listed: [3] | [8] | [9]
inactive: all other assays above

CCc1ccc(C=O)cc1
inactive: [1] | [2] | [3] | [4] | [7]

O=C1CCc2ccccc2O1
not listed: [8] | [9]
inactive: all other assays above

O=C(O)c1snc(Cl)c1Cl
not listed: [4] | [8]
inactive: all other assays above

O=C1CCCCCCCCCCCCCCO1
not listed: [4] | [8] | [9]
inactive: all other assays above

O=Cc1ccc(F)cc1
not listed: [4] | [5] | [8]
inactive: all other assays above

CCCCC(CC)COCCC#N (stereo not given)
inactive: [1] | [2] | [3] | [5] | [7]

C=CC(=O)OCCOCCOCC
not listed: [4] | [8] | [9]
inactive: all other assays above

CCCCc1ccc(N)cc1
not listed: [3] | [7]
inactive: all other assays above

CCCC(=O)C(C)=O
not listed: [8] | [9]
inactive: all other assays above

CC(=O)[C@H]1CC[C@H]2[C@@H]3CC=C4C[C@@H](O)CC[C@]4(C)[C@H]3CC[C@]12C
not listed: [4] | [8] | [9]
inactive: all other assays above

O=c1cc(-c2ccccc2)oc2cc(O)cc(O)c12
active: [5] 22.3 µM | [6] 46.1 µM
inactive: [1] | [2] | [8] | [7]

Cc1ccccc1C=O
not listed: [3] | [8]
inactive: all other assays above

CC(C)=CCC/C(C)=C/COC=O
not listed: [4] | [8]
inactive: all other assays above

O=C(O)CN(CCN(CC(=O)O)CC(=O)O)CCN(CC(=O)O)CC(=O)O
not listed: [8] | [9]
inactive: all other assays above

c1ccc(CCCc2ccccn2)cc1
not listed: [8] | [9]
inactive: all other assays above

c1cc(C(c2ccc(OCC3CO3)cc2)c2ccc(OCC3CO3)cc2)ccc1OCC1CO1 (stereo not given)
inactive: [1] | [2] | [8] | [7]

CC(C)(C)C(=O)c1ccccc1
not listed: [4] | [8] | [9]
inactive: all other assays above

O=S(=O)(O)c1ccc(O)c2ncccc12
not listed: [3] | [9]
inactive: all other assays above

CSc1nc(NC2CC2)nc(NC(C)(C)C)n1
inactive: [1] | [2] | [8] | [9] | [5]

CC(C)CCCCCCCOC(=O)c1ccc(C(=O)OCCCCCCCC(C)C)c(C(=O)OCCCCCCCC(C)C)c1
inactive: [1] | [2] | [4] | [5] | [6]
